Results taken from PubChem BioAssay (NCI).
Compounds without any hit were thinned out: in the full panel of roughly 83,000, 20% have a hit.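 Values shown are percent growth following 48 h exposure of cells in 96-well plates to a single concentration of compound; below 10 was considered active.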 Calls of active or inactive are those of the source.

Key:
Experiment in all cases: NCI-60 one-dose screen, 48 h (100 = growth as untreated, 0 = no growth, -100 = all killed)
Conditions in all cases: 10 µM unless noted
[1] = test system: EKVX NSCLC
[2] = test system: SN12C renal
[3] = test system: UO-31 renal
[4] = test system: TK-10 renal
[5] = test system: ACHN renal
[6] = test system: CAKI-1 renal
[7] = test system: CCRF-CEM leukemia
[8] = test system: MOLT-4 leukemia
[9] = test system: SR leukemia

Measured: growth

CCCC(=O)NC(c1cccc(N(C)C)c1)c1cc(C)c2cccnc2c1O (stereo not given)
inactive: [1] 73.8% | [2] 78.2% | [3] 31.9% | [4] 84.9% | [5] 38.2% | [6] 48.3% | [7] 24.1% | [8] 22.9% | [9] 21.7%

COc1ccc(/C=C2\SC(=Nc3cc(C)[nH]n3)NC2=O)cc1
inactive: [1] 91.5% | [2] 96% | [3] 75.3% | [4] 102% | [5] 88.1% | [6] 83.4% | [7] 86.7% | [8] 94% | [9] 82%

C#Cc1nc(C2=C(C)C(OC(C)=O)/C(=N/OC(C)=O)C2)cs1 (stereo not given)
inactive: [2] 86.6% | [4] 203%
active: [1] 9.96% | [3] -88.9% | [5] -66% | [6] -50.2% | [7] -39% | [8] -35.2% | [9] -25.6%

O=C(N/N=C/c1ccco1)c1[nH]c2ccc(Br)cc2c1-c1ccccc1
inactive: [1] 37.9% | [2] 38.1% | [3] 38.6% | [4] 98.7% | [5] 29.3% | [6] 30.3% | [7] 15.6% | [8] 15.8% | [9] 11.2%

CCOC(=O)c1c(Nc2ccccc2)nn2c(N)c(C#N)c(-c3ccc(F)cc3)nc12
inactive: [1] 83.1% | [2] 95.9% | [3] 78.9% | [4] 109% | [5] 81.6% | [6] 91.2% | [7] 68% | [8] 46% | [9] 65%

Cn1ccnc1C(=O)/C=C/c1ccc(NC(=O)Nc2ccccc2)cc1
inactive: [1] 16.5% | [2] 45.6% | [3] 40.7% | [4] 85.9% | [5] 26.8% | [6] 31.9%
active: [7] 7.34% | [8] 4.35% | [9] -3.08%

O=C(N/N=C/c1ccc([N+](=O)[O-])o1)c1[nH]c2ccc(Br)cc2c1-c1ccccc1
active: [7] 7.85% | [8] 5.69% | [9] 6.28%
inactive: [1] 39.2% | [2] 21.9% | [3] 30.9% | [4] 78.7% | [5] 16.1% | [6] 20.3%

O=C(Oc1ccc2ccc(=O)oc2c1)c1ccc(Cl)cc1
inactive: [1] 99.2% | [2] 98.7% | [3] 86.7% | [4] 125% | [5] 106% | [6] 98.5% | [7] 103% | [8] 106% | [9] 96.6%

CC(=NNc1ncnc2ccccc12)c1ccc(S(C)(=O)=O)cc1
inactive: [1] 91.1% | [2] 97.2% | [3] 73.1% | [4] 152% | [5] 103% | [6] 89.4% | [7] 99.9% | [8] 100% | [9] 100%

COc1cc(OC)c(S(=O)(=O)NNC(=O)c2ccncc2)cc1C(=O)/C=C/c1ccc(C)cc1
active: [7] 8.66%
inactive: [1] 85.7% | [2] 95.8% | [3] 77.5% | [4] 145% | [5] 98.1% | [6] 72.4% | [8] 42.2% | [9] 21.9%

N#Cc1ccc(/C=N/NC(=O)c2[nH]c3ccc(Br)cc3c2-c2ccccc2)s1
active: [7] 9.74% | [8] 4.12% | [9] 7.7%
inactive: [1] 25% | [2] 42.1% | [3] 36% | [4] 102% | [5] 18.2% | [6] 18.3%

COC(=O)c1ccc(NC(=S)N2CCc3ccc([N+](=O)[O-])cc3C2)cc1O
inactive: [1] 99.2% | [2] 99.8% | [3] 85.5% | [4] 137% | [5] 95.4% | [6] 92.7% | [7] 94.9% | [8] 91.7% | [9] 95.5%

N#Cc1nc(-c2ccccc2)oc1N1CC[C@@H](CO)C1
inactive: [1] 98.5% | [2] 98.1% | [3] 86.3% | [4] 123% | [5] 95.9% | [6] 91.5% | [7] 93.6% | [8] 101% | [9] 84.6%

COc1cc(/C=C/C(=O)c2ccc(Cl)cc2)ccc1Oc1nc(NCCO)nc(N2CCOCC2)n1
active: [9] 9.04%
inactive: [1] 99.6% | [2] 96.6% | [3] 76.7% | [4] 110% | [5] 98.8% | [6] 94.2% | [7] 78.4% | [8] 78.6%

COc1ccc(C(=O)/C=C/c2ccc(OCc3ccc(Cl)cc3)c(OC)c2)cc1OC
inactive: [1] 62.2% | [2] 76.6% | [3] 54.1% | [4] 110% | [5] 73.4% | [6] 59.7% | [7] 22.5% | [8] 38.6%
active: [9] 7.68%

Cc1cc(C(NC(=O)CCCCCNc2cccc3c2C(=O)N(C2CCC(=O)NC2=O)C3=O)c2cccnc2)c(O)c2ncccc12 (stereo not given)
active: [7] -4.83% | [8] 1.29%
inactive: [1] 34.3% | [2] 20.1% | [3] 18.7% | [4] 19.2% | [5] 35.6% | [6] 14.2% | [9] 11.6%

COc1ccc(/C=N/NC(=O)c2[nH]c3ccc(Br)cc3c2-c2ccccc2)s1
inactive: [1] 42.8% | [2] 50% | [3] 45.1% | [4] 122% | [5] 27% | [6] 24.5% | [8] 10.4%
active: [7] 9.96% | [9] 5.56%

COc1ccc(-n2c(SCC(=O)Nc3ccc(-c4nc5ccccc5[nH]4)cc3)nc3ccccc3c2=O)cc1
inactive: [1] 53.1% | [2] 62.3% | [3] 73.5% | [4] 107% | [5] 54% | [6] 36.8% | [7] 25.7% | [8] 25.7%
active: [9] -4.97%

N#Cc1c(-c2ccc(Cl)cc2)nc2c(-c3ccccc3)c(Nc3ccccc3)nn2c1N
inactive: [1] 60.6% | [2] 77.5% | [3] 34.8% | [4] 139% | [5] 11% | [6] 35.1% | [7] 67.9% | [9] 36.9%

NS(=O)(=O)c1cccc(Nc2nc(SCC(=O)c3ccc(Br)cc3)nc3ccccc23)c1
inactive: [1] 64.8% | [2] 74.9% | [3] 59.6% | [4] 124% | [5] 28% | [7] 68.6% | [8] 44% | [9] 37.1%
active: [6] -11.3%

Nc1nc(N)c2c(n1)NC(c1ccc(F)cc1)CC(c1ccc(Nc3nc(NCCO)nc(Nc4ccc(Cl)cc4)n3)cc1)=N2 (stereo not given)
inactive: [1] 42.5% | [2] 59.9% | [3] 34.8% | [4] 111% | [5] 39.5% | [6] 40.9%
active: [7] -13.8% | [8] -17.5% | [9] -17.9%

NS(=O)(=O)c1ccc(Nc2nc(Nc3ccccc3)nc(-n3nc(-c4ccccc4)cc3-c3ccccc3)n2)cc1
inactive: [1] 40.3% | [2] 41.2% | [3] 29.1% | [4] 108% | [5] 15.3% | [6] 21% | [7] 10.7%
active: [8] 4.14% | [9] 0.684%

CCOC(=O)c1c(Nc2ccccc2)nn2c(N)c(C#N)c(-c3ccccc3)nc12
inactive: [1] 82.3% | [2] 93.9% | [3] 81.1% | [4] 105% | [5] 83.4% | [6] 72% | [7] 68.3% | [8] 46.8% | [9] 58.9%

Nc1nc(N)c2c(n1)NC(c1ccc(C(F)(F)F)cc1)CC(c1ccc(Nc3nc(NCCO)nc(Nc4ccc(Cl)cc4)n3)cc1)=N2 (stereo not given)
inactive: [4] 91.1%
active: [1] -47.3% | [2] -40.2% | [3] -48.6% | [5] -90.2% | [6] -88.1% | [7] -5.25% | [8] -15.2% | [9] -31.7%

O=C1NC(=C(Cl)Cl)/C(=N/S(=O)(=O)N2CCCCC2CC2(C(F)(F)F)N=N2)N1 (stereo not given)
active: [5] -48.9% | [6] -65.4% | [7] 4.21% | [8] -9.34% | [9] -33.4%
inactive: [1] 59.2% | [2] 95.8% | [3] 18.2% | [4] 63.4%

C#Cc1nc(C2=C(C)C(=O)/C(=N/OC(C)=O)C2)cs1
inactive: [1] 97.5% | [2] 99% | [4] 151% | [5] 26.3% | [6] 58.5% | [7] 80.8% | [8] 87.7% | [9] 13.4%
active: [3] -92.1%

COc1cc(/C=C/C(=O)c2ccc(C)cc2)ccc1Oc1nc(NCCO)nc(N2CCOCC2)n1
inactive: [1] 67.8% | [2] 74% | [3] 51.5% | [4] 125% | [5] 55.7% | [6] 50.4%
active: [7] 3.44% | [8] 0.537% | [9] -3.65%

COc1cc(/C=C/C(=O)c2cc(OC)c(OC)c(OC)c2)ccc1OCc1ccc(F)cc1
active: [7] 5.5%
inactive: [1] 51.2% | [2] 67.9% | [3] 45.4% | [4] 159% | [5] 64.8% | [6] 45.8% | [8] 46.2% | [9] 16.3%

COc1cc(/C=C/C(=O)c2ccccc2)ccc1Oc1nc(NCCO)nc(N2CCOCC2)n1
active: [9] 8.72%
inactive: [1] 95.5% | [2] 97.3% | [3] 80.8% | [4] 124% | [5] 98.4% | [6] 86.2% | [7] 30.3% | [8] 71.3%
